# Results taken from PubChem BioAssay (NCATS).
# Results filed as inconclusive are left out. Active and inactive are the calls of the source. Calls follow the shape of the full dose curve.
# Test: qHTS for identification of novel therapeutic agents for treatment of microphthalmiaassociated transcription factor (MiT) renal cell carcinoma (RCC) (AID 1963991)
# Conditions: TFE3-RCC UOK109 viability, CellTiter-Glo, 48 h
# Outline: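 Curves over 11 concentrations were fitted to CellTiter-Glo luminescence, scaled between empty wells (0%) and DMSO (100%) viability. Cells were UOK109, UOK124 and UOK145 TFE3-fusion RCC lines at 500/well, exposed 48 hours at 37 C.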
# Potency is read from the fitted curve at half-maximal effect.
row,SMILES,Potency
1,CC[C@@]1(O)C(=O)OCc2c1cc1n(c2=O)Cc2cc3ccccc3nc2-1,0.59 µM (active)
2,Cc1ccccc1-n1c(Cn2cnc3c(N)ncnc32)nc2cccc(C)c2c1=O,0.235 µM (active)
3,COc1cc([C@@H]2c3cc4c(cc3[C@@H](O)C3COC(=O)C32)OCO4)cc(OC)c1O (some centres not stated),0.0418 µM (active)
4,Cc1ccccc1-n1c(Cn2ncc3c(N)ncnc32)nc2cccc(C)c2c1=O,0.0526 µM (active)
5,O=C(Nc1ccncc1)C(=O)c1cn(Cc2ccc(Cl)cc2)c2ccccc12,0.469 µM (active)
6,CC1=C(O)C(=O)C=C2C1=CC=C1[C@@]2(C)CC[C@@]2(C)[C@@H]3C[C@](C)(C(=O)O)CC[C@]3(C)CC[C@]12C,2.64 µM (active)
7,O=c1[nH]c2ccc(Cl)cc2c(N[C@@H]2CN3CCC2CC3)c1-c1nc2ccccc2[nH]1,3.72 µM (active)

# Same assay, conditions: TFE3-RCC UOK109 viability, CellTiter-Glo, 48 h; measured here: UOK109 Z-AUC; stronger effect = lower value
row,SMILES,z-score
1,CC[C@@]1(O)C(=O)OCc2c1cc1n(c2=O)Cc2cc3ccccc3nc2-1,-1.89
2,CN(C)[C@@H]1C(=O)C(C(N)=O)=C(O)[C@@]2(O)C(=O)C3=C(O)c4c(O)cccc4[C@@](C)(O)[C@H]3[C@H](O)[C@@H]12,2.05
3,CSCC[C@@H](NC(=O)[C@@H](Cc1ccccc1)NC(=O)CNC(=O)CNC(=O)[C@@H](N)Cc1ccc(O)cc1)C(=O)O,0.576
4,COc1ccc2c(c1)[C@]13CCCCC1C(C2)N(C)CC3 (some centres not stated),-0.129
5,COC(=O)[C@@H](N)CCCN=C(N)N[N+](=O)[O-],0.59
6,O=S(=O)(F)Cc1ccccc1,0.128
7,C[C@]12COC(=O)C[C@@H]1CC[C@@H]1[C@H]2CC[C@@]2(C)[C@H]1CC[C@]2(C)O,0.93
8,CCc1c(C(=O)C(N)=O)c2c(OCC(=O)O)cccc2n1Cc1ccccc1,-0.00568
9,Cc1ccccc1-n1c(Cn2cnc3c(N)ncnc32)nc2cccc(C)c2c1=O,-2.22
10,COc1cc([C@@H]2c3cc4c(cc3[C@@H](O)C3COC(=O)C32)OCO4)cc(OC)c1O (some centres not stated),-1.65
11,C[C@@H]1[C@H](O)[C@@H](C)C=CC=CCCC=CC=CC=CC=C[C@H](O[C@H]2O[C@@H](C)[C@H](O)[C@@H](N)[C@@H]2O)CC2O[C@](O)(C[C@@H](O)[C@H](O)CC[C@@H](O)C[C@@H](O)C[C@@H](O)CC(=O)O[C@H]1C)C[C@H](O)[C@H]2C(=O)O,0.777
12,CC(C)[C@]12O[C@@H]1[C@@H]1O[C@]13[C@]1(O[C@H]1C[C@@H]1C4=C(CC[C@@]13C)C(=O)OC4)[C@H]2O,-3.4
13,CN(C)NC(=O)CCC(=O)O,0.632
14,C#CC1(O)CCC2C3CCC4=CC(=O)CCC4(C)C3CCC21C (configuration not stated),0.285
15,CC(C)N(CCNC(=O)CN1CCCC1=O)C(C)C,0.955
16,Cc1ccccc1-n1c(Cn2ncc3c(N)ncnc32)nc2cccc(C)c2c1=O,-1.3
17,O=C(Nc1ccncc1)C(=O)c1cn(Cc2ccc(Cl)cc2)c2ccccc12,-1.08
18,CC1=C(O)C(=O)C=C2C1=CC=C1[C@@]2(C)CC[C@@]2(C)[C@@H]3C[C@](C)(C(=O)O)CC[C@]3(C)CC[C@]12C,-1.17

row,SMILES,z-score
1,CCN1C[C@]2(OC(=O)c3ccccc3NC(C)=O)CC[C@H](OC)[C@@]34[C@H]5CC6[C@@H](OC)C[C@](O)(C(C[C@@H]23)[C@@H]14)[C@@]5(O)[C@@H]6OC,0.543
2,CCOC(=O)c1cncn1[C@H](C)c1ccccc1,1.85
3,C[C@@H]1CC[C@H]2[C@@H](C)C(=O)O[C@@H]3O[C@@]4(C)CC[C@H]1[C@]32OO4,0.72
4,COc1cccc2c1[C@]13CCN(CC4CC4)[C@H](C2)[C@]1(OC)CCC(=O)C3,0.6
5,CCCC[N+]1(C)[C@H]2CC(OC(=O)[C@H](CO)c3ccccc3)C[C@H]1[C@H]1O[C@H]12 (some centres not stated),0.529
6,C[C@]12CC[C@@H]3[C@@H](CCC4=CC(=O)CC[C@@H]43)[C@@H]1CC[C@@H]2OC(=O)CCc1ccccc1,0.952
7,c1ccc2c(CN3CCNCC3)cccc2c1,0.545
8,CCOP(=O)(OCC)C(C)NC(=O)N(CCCl)N=O (configuration not stated),0.0132
9,c1cc2c(cc1[C@H]1OC[C@H]3[C@H]1CO[C@H]3c1ccc3c(c1)OCO3)OCO2,0.442
10,CCC(=O)OC1CCC2C3CCC4=CC(=O)CC[C@@]4(C)C3CC[C@]12C (some centres not stated),0.231
11,CC(O)=C(C#N)C(=O)Nc1cc(Br)ccc1Br,0.277
12,O=c1[nH]c2ccc(Cl)cc2c(N[C@@H]2CN3CCC2CC3)c1-c1nc2ccccc2[nH]1,-0.938
13,CC[C@@H](C(N)=O)N1CCCC1=O,1.12
14,Clc1ccccc1C(c1ccccc1)(c1ccccc1)n1cccn1,-0.446
15,CC1=NN=C(c2ccc(N)cc2)c2cc3c(cc2C1)OCO3,0.644
16,NC1=NC(=O)N2CC12 (configuration not stated),0.952
17,C1=C2CCCN[C@H]2[C@@H]2C[C@H]1[C@@H]1CCCCN1C2,-0.0816

# Same assay, conditions: TFE3-RCC viability, CellTiter-Glo, 48 h; measured here: UOK124 Z-AUC; stronger effect = lower value
row,SMILES,z-score
1,CC[C@@]1(O)C(=O)OCc2c1cc1n(c2=O)Cc2cc3ccccc3nc2-1,-3.04
2,CN(C)[C@@H]1C(=O)C(C(N)=O)=C(O)[C@@]2(O)C(=O)C3=C(O)c4c(O)cccc4[C@@](C)(O)[C@H]3[C@H](O)[C@@H]12,0.404
3,CSCC[C@@H](NC(=O)[C@@H](Cc1ccccc1)NC(=O)CNC(=O)CNC(=O)[C@@H](N)Cc1ccc(O)cc1)C(=O)O,0.642
4,COc1ccc2c(c1)[C@]13CCCCC1C(C2)N(C)CC3 (some centres not stated),0.851
5,COC(=O)[C@@H](N)CCCN=C(N)N[N+](=O)[O-],0.788
6,O=S(=O)(F)Cc1ccccc1,-1.89
7,C[C@]12COC(=O)C[C@@H]1CC[C@@H]1[C@H]2CC[C@@]2(C)[C@H]1CC[C@]2(C)O,0.76
8,CCc1c(C(=O)C(N)=O)c2c(OCC(=O)O)cccc2n1Cc1ccccc1,0.644
9,Cc1ccccc1-n1c(Cn2cnc3c(N)ncnc32)nc2cccc(C)c2c1=O,-1.13
10,COc1cc([C@@H]2c3cc4c(cc3[C@@H](O)C3COC(=O)C32)OCO4)cc(OC)c1O (some centres not stated),-1.93
11,C[C@@H]1[C@H](O)[C@@H](C)C=CC=CCCC=CC=CC=CC=C[C@H](O[C@H]2O[C@@H](C)[C@H](O)[C@@H](N)[C@@H]2O)CC2O[C@](O)(C[C@@H](O)[C@H](O)CC[C@@H](O)C[C@@H](O)C[C@@H](O)CC(=O)O[C@H]1C)C[C@H](O)[C@H]2C(=O)O,0.659
12,CC(C)[C@]12O[C@@H]1[C@@H]1O[C@]13[C@]1(O[C@H]1C[C@@H]1C4=C(CC[C@@]13C)C(=O)OC4)[C@H]2O,-3.26
13,CN(C)NC(=O)CCC(=O)O,0.666
14,C#CC1(O)CCC2C3CCC4=CC(=O)CCC4(C)C3CCC21C (configuration not stated),0.199
15,CC(C)N(CCNC(=O)CN1CCCC1=O)C(C)C,0.437
16,Cc1ccccc1-n1c(Cn2ncc3c(N)ncnc32)nc2cccc(C)c2c1=O,-1.03
17,O=C(Nc1ccncc1)C(=O)c1cn(Cc2ccc(Cl)cc2)c2ccccc12,-1.43
18,CC1=C(O)C(=O)C=C2C1=CC=C1[C@@]2(C)CC[C@@]2(C)[C@@H]3C[C@](C)(C(=O)O)CC[C@]3(C)CC[C@]12C,-1.16

row,SMILES,z-score
1,CCN1C[C@]2(OC(=O)c3ccccc3NC(C)=O)CC[C@H](OC)[C@@]34[C@H]5CC6[C@@H](OC)C[C@](O)(C(C[C@@H]23)[C@@H]14)[C@@]5(O)[C@@H]6OC,0.783
2,CCOC(=O)c1cncn1[C@H](C)c1ccccc1,0.442
3,C[C@@H]1CC[C@H]2[C@@H](C)C(=O)O[C@@H]3O[C@@]4(C)CC[C@H]1[C@]32OO4,0.74
4,COc1cccc2c1[C@]13CCN(CC4CC4)[C@H](C2)[C@]1(OC)CCC(=O)C3,0.387
5,CCCC[N+]1(C)[C@H]2CC(OC(=O)[C@H](CO)c3ccccc3)C[C@H]1[C@H]1O[C@H]12 (some centres not stated),0.336
6,C[C@]12CC[C@@H]3[C@@H](CCC4=CC(=O)CC[C@@H]43)[C@@H]1CC[C@@H]2OC(=O)CCc1ccccc1,0.605
7,c1ccc2c(CN3CCNCC3)cccc2c1,0.291
8,CCOP(=O)(OCC)C(C)NC(=O)N(CCCl)N=O (configuration not stated),-0.441
9,c1cc2c(cc1[C@H]1OC[C@H]3[C@H]1CO[C@H]3c1ccc3c(c1)OCO3)OCO2,0.255
10,CCC(=O)OC1CCC2C3CCC4=CC(=O)CC[C@@]4(C)C3CC[C@]12C (some centres not stated),0.282
11,CC(O)=C(C#N)C(=O)Nc1cc(Br)ccc1Br,0.279
12,O=c1[nH]c2ccc(Cl)cc2c(N[C@@H]2CN3CCC2CC3)c1-c1nc2ccccc2[nH]1,-2.71
13,CC[C@@H](C(N)=O)N1CCCC1=O,0.779
14,Clc1ccccc1C(c1ccccc1)(c1ccccc1)n1cccn1,0.841
15,CC1=NN=C(c2ccc(N)cc2)c2cc3c(cc2C1)OCO3,0.871
16,NC1=NC(=O)N2CC12 (configuration not stated),1.24
17,C1=C2CCCN[C@H]2[C@@H]2C[C@H]1[C@@H]1CCCCN1C2,0.828
